Inconclusive results are not listed. Active and inactive are the calls of the source. Unless noted, no stated cut-off is given here; in the data, active means inhibition above about 30%; inactive means the rest.

A short description of test [1]: Her2 expression decrease, cell viability multiplex – SKBR3 breast tumor cells, AlphaScreen, ATP viability, primary screen (AID 461;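 active means Her2 level under about 52% in both replicate screens, with viability over 70% of control, limit read from the data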;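 on Her2 level: lower value means less Her2 protein in the cells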;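 on viability: percent of carrier control wells set as 100% viability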). The following applies: SKBR3 Her2 protein level, 18-24 h, measured here: SKBR3 viability, ATP luminescence, at 10 µM.
Test [2] deals with Receptor tyrosine-protein kinase erbB-2 (Homo sapiens) (UniProt P04626). The test is described as above. The following applies: 18-24 h, at 10 µM, stronger effect = lower value.
Receptor tyrosine-protein kinase erbB-2 (Homo sapiens), sequence (P04626 whole entry, looked up): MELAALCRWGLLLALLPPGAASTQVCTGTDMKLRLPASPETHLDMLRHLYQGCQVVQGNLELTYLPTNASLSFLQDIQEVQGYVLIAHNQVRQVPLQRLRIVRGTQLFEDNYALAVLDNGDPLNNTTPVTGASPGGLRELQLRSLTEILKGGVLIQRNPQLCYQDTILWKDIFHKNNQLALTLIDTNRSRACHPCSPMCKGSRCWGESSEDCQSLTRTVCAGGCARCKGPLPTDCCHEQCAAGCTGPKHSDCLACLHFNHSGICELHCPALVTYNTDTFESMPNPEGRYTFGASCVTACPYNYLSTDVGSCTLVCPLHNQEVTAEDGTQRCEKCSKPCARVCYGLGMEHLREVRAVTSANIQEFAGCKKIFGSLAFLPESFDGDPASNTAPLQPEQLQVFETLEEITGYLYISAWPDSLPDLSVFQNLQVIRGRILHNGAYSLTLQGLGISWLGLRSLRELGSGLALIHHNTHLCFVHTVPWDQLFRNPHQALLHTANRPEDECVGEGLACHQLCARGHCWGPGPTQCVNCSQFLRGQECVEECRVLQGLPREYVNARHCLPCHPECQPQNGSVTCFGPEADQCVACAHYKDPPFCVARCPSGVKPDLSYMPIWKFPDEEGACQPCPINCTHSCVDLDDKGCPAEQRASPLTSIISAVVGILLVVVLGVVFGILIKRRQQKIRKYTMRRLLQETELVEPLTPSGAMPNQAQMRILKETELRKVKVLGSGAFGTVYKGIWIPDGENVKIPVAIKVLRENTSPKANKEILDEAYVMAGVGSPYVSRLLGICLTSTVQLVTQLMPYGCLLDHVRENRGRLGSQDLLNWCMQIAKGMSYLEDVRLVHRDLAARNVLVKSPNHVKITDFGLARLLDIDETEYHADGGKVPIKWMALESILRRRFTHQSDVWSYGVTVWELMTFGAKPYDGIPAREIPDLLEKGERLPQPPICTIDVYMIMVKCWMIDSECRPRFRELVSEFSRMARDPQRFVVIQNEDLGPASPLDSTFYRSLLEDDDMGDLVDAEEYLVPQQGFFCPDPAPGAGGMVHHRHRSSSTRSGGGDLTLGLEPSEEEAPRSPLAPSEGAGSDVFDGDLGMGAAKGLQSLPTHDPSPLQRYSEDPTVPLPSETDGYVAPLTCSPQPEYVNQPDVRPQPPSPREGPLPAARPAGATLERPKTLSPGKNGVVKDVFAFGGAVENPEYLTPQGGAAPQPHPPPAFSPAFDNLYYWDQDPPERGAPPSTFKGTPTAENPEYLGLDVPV
Test [3] is described as follows: reduced viability of SK-BR-3 breast cancer cells – cell-based, 24 h, human, pilot screen (AID 572;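 active means viability at or below 10% of carrier control in both of two separate runs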;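 further: compound exposure lasted between 18 and 24 h rather than exactly 24 h; 100% = carrier-treated control wells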). The settings on record: SK-BR-3 viability, CellTiter-Glo luminescence, at 10 µM, stronger effect = lower value.
Test [4] in a line: HUVEC growth inhibition – cell-based, human, primary screen (AID 575;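 active means viability at or below 30% in both replicate assays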;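 further: 100% = median of untreated cell wells with 0.1% DMSO on each plate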). The following applies: HUVEC proliferation, CellTiter-Glo luminescence, 72 h; at 10 µM; stronger effect = lower value.
A short description of test [5]: H69AR cell proliferation blockers – human, duplicate replicates, primary screen (AID 580;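 active means viability at or under a set limit in both replicates, limit being median viability minus 3 SD, cut at about 48% in these data, passing the limit was not always enough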;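 further: 100% = mean luminescence of untreated wells and 0% = no signal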). The settings on record: H69AR lung tumor cells viability, ATP luminescence, 72 h; at 10 µM; stronger effect = lower value.
Test [6] can be described thus: MRP1 drug-resistance reversers in H69AR cells – cell-based, doxorubicin co-treatment, pilot screen (AID 601;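 active means viability loss from added drug above about 55%, and viability with drug at most 40%, in both replicates, limit read from the data, passing the limit was not always enough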). The settings on record: CellTiter-Glo, 72 h, at 10 µM; for differential viability (reversal): stronger effect = higher value.
The nature of test [7]: yeast transport mutant growth inhibition pilot in 384-well plates, post-Golgi transport modulator project (AID 636; in the data active means inhibition above about 31%). The settings on record: absorbance 615 nm, about 18 h, stronger effect = higher value.
Test [8] is described as follows: growth suppression of yeast trafficking mutant, preliminary HTS, modulators of trafficking downstream of Golgi apparatus project, 1536-format plate, OD 615 nm (AID 637). The following applies: yeast transport mutant growth, absorbance 615 nm, 18 h; stronger effect = higher value.
Test [9] can be described thus: S. cerevisiae growth inhibition in permissive medium (OD615), pilot counter-assay for S. cerevisiae lifespan shortening project, permissive growth control (AID 705;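 active means growth inhibition above 25% in both replicates, a cutoff set 3 SD above the mean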). The settings on record: OD615, 24 h, at 10 µM, stronger effect = higher value.
A short description of test [10]: S. cerevisiae growth inhibition in restrictive medium, OD615, pilot screen, restrictive growth control, yeast lifespan reduction project (AID 706;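 active means growth inhibition above a set limit, 3 SD over mean compound inhibition, in both replicates, cut at about 43% in these data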;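 further: modified DeaD lifespan yeast strain shifted to restrictive glucose medium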). The following applies: OD615, 48 h, at 10 µM, stronger effect = higher value.
Test [11] can be described thus: doxorubicin toxicity protection in MRP-1 cells – H69AR cells, CellTiter-Glo, duplicate, MRP-1 activator project, pilot screen (AID 807;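 active means viability increase at or above a cutoff of the median across tested compounds plus 3 SD, cut at about 8.5% in these data, passing the limit was not always enough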;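 further: compound pretreatment 18-22 h then 72 h combined with doxorubicin; 0% = doxorubicin alone and 100% = vehicle without doxorubicin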). The settings on record: H69AR viability with doxorubicin, CellTiter-Glo luminescence; at 10 µM; stronger effect = higher value.
The nature of test [12]: viability of HCT116 without oncogenic beta-catenin – human colon tumor cells, pilot screen (AID 823;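 active means cell viability at or below a set limit in both duplicate runs, the limit being the all-compound median minus 4 SD, cut at about 23% in these data, passing the limit was not always enough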;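 further: 0% = wells killed by 20 µM Hyamine and 100% = untreated DMSO cell wells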). The settings on record: HCT116 beta-catenin knockout viability, CellTiter-Glo, 60 h; at 10 µM; stronger effect = lower value.
Test [13] is described as follows: viability of PTEN-null HCT116 cells – cell-based, HCT116 clonal line, CellTiter-Glo, pilot screen (AID 824;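 active means viability at or below 27.92% in each of two runs, the all-compound median minus 4 SD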;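 further: 0% = 20 µM Hyamine control and 100% = vehicle cell control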). The settings on record: HCT116 PTEN-deleted viability, 60 h, at 10 µM, stronger effect = lower value.
Test [14] can be described thus: RAM pathway blockade in budding yeast – dse1pr::URA3 reporter, 5-FOA selection, pilot screen (AID 869;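 active means inhibition over a set limit, the all-compound mean plus 3 SD, in both replicate runs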;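 further: 0% = DMSO wells with no growth and 100% = 10 µM 1-NA-PP1 with full growth; RAM network block rescues cells from 5-FOA so hits raise OD615 growth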). The following applies: S. cerevisiae dse1pr::URA3 5-FOA growth, OD615, 2 d; at 10 µM; stronger effect = higher value; strain carries analog-sensitive mutant Cbk1 kinase.
Test [15] can be described thus: RAM signaling pathway blockade in yeast – S. cerevisiae, Pdr1DBD-CYC8 efflux-inhibited sensitized strain, primary screen (AID 1298;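 active means RAM network inhibition above 8.4% in each of two replicates, 3 SD over the compound average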;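 further: 0% = DMSO untreated cells without growth and 100% = 10 µM 1-NA-PP1 full growth; higher means more yeast growth rescued from 5-FOA killing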). The following applies: S. cerevisiae cbk1-as DSE1-URA3 strain, 5-FOA growth OD615, 2 d; at 50 µM; stronger effect = higher value.
[16] abbreviates: H69AR cells + 2 uM doxorubicin, measured here: viability with 2 uM doxorubicin, stronger effect = lower value.
Where [17] appears, read: H69AR cells, compound alone cytotoxicity.

Turning to `CCCCOCCCNC(=O)c1ccc(NC(C)=O)cc1`, the viability in test [1] is 108%; in [3], 108% (inactive); in test [4], 86.3% (inactive); in [5], 96.6% (inactive); in [6] (setting [16]) it was 86.6%; in test [6] (setting [17]) it was 96.6%. The viability in [12] was 104% (inactive); in [13] it was 97.4% (inactive). Besides, the Her2 level in test [2] is 133% (inactive). In test [6] (H69AR cells + 2 uM doxorubicin), the differential viability (reversal) is 10% (inactive). The inhibition is 1.04% (inactive) in test [7], -10.7% (inactive) in [8] and 1.42% (inactive) in test [14]. In addition, the growth inhibition in [9] was -9.19% (inactive); in test [10], -26.5% (inactive). Further, the viability increase in [11] is 0.09% (inactive). Besides, in test [15], the RAM network inhibition is -0.63% (inactive).
As for `CCn1cc(C(=O)NCCCOC)c(=O)c2cc(S(=O)(=O)N(C)C)ccc21`, the viability was 92% in [1]; 92% (inactive) in test [3]; 89.3% (inactive) in test [4]; 87.6% (inactive) in test [5]; 111% in test [6] (setting [16]); 87.6% in test [6] (setting [17]). For the same compound, the figures for the viability in [12] and in [13] were 97.6% (inactive) and 94.2% (inactive), respectively. Also, in test [2], the Her2 level was 106% (inactive). Further, the differential viability (reversal) in [6] (H69AR cells + 2 uM doxorubicin) was -23.8% (inactive). In addition, the inhibition in [7] was -1.73% (inactive); in test [8] it was -5.33% (inactive); in test [14], 0.395% (inactive). Besides, the growth inhibition in [9] was -8.04% (inactive); in test [10], -9.63% (inactive). In addition, the viability increase in test [11] was -2.52% (inactive). For the same compound, in test [15], the RAM network inhibition is 0.52% (inactive).
As to `Cc1ccc(Cn2c(=O)c3ccccc3n3c(CCC(=O)O)nnc23)cc1`, the viability in [1] is 107%; in test [3], 107% (inactive); in test [4], 92.5% (inactive); in test [5] it was 98.9% (inactive); in test [6] (setting [16]) it was 91.9%; in test [6] (setting [17]), 98.9%. Also, the viability was 107% (inactive) in test [12] and 98.7% (inactive) in test [13]. Also, the Her2 level in test [2] is 100% (inactive). Further, the differential viability (reversal) in [6] (H69AR cells + 2 uM doxorubicin) was 7.02% (inactive). Moreover, the inhibition in test [7] is -5.07% (inactive); in test [8], 0.33% (inactive); in [14] it was 2.29% (inactive). The growth inhibition was 2.68% (inactive) in test [9] and 7.7% (inactive) in [10]. Besides, the viability increase in test [11] was -1.33% (inactive). Also, the RAM network inhibition in test [15] was 6.3% (inactive).
As to `CCOc1ccc(N(C(C)C(=O)NC2CCCCCC2)S(C)(=O)=O)cc1` (stereo not given), the viability is 90.5% in test [1]; 90.5% (inactive) in test [3]; 101% (inactive) in test [4]; 94.1% (inactive) in test [5]; 92.7% in test [6] (setting [16]); 94.1% in test [6] (setting [17]). In addition, the viability in test [12] was 100% (inactive); in test [13], 90.6% (inactive). Further, the Her2 level in test [2] was 98.5% (inactive). Moreover, the differential viability (reversal) in [6] (H69AR cells + 2 uM doxorubicin) was 1.44% (inactive). In addition, the inhibition in test [7] was -2.69% (inactive); in test [8] it was -3.83% (inactive); in test [14] it was 2.62% (inactive). Moreover, the growth inhibition in [9] was -1.18% (inactive); in test [10], -21% (inactive). For the same compound, in test [11], the viability increase is -2.2% (inactive). Moreover, in test [15], the RAM network inhibition was 6.94% (inactive).
Regarding `Cc1ccc(N(C(=O)c2ccncc2)C2C=CS(=O)(=O)C2)cc1` (stereo not given), the viability is 108% in test [1]; 108% (inactive) in test [3]; 101% (inactive) in test [4]; 103% (inactive) in [5]; 97.5% in [6] (setting [16]); 103% in [6] (setting [17]). Moreover, the viability in [12] is 93.8% (inactive); in [13], 98.4% (inactive). In addition, the Her2 level in test [2] is 110% (inactive). Besides, the differential viability (reversal) in test [6] (H69AR cells + 2 uM doxorubicin) is 5.2% (inactive). The values for the inhibition in test [7] and in test [8] were 0.51% (inactive) and 7.33% (inactive), respectively. Further, the results for the growth inhibition in test [9] and in test [10] were -8.7% (inactive) and -14% (inactive), respectively. Besides, the viability increase in test [11] was 0.88% (inactive). Also, the RAM network inhibition in [15] was 5.22% (inactive).
As to `Cc1nc2ccc(S(=O)(=O)NC(C(=O)N3CCCC3)C(C)C)cc2s1` (stereo not given), the viability in test [1] was 88.5%; in test [3], 88.5% (inactive); in [4], 111% (inactive); in [5], 97.3% (inactive); in test [6] (setting [16]) it was 79.5%; in [6] (setting [17]), 97.3%. The viability in test [12] is 92.2% (inactive); in [13] it was 91.2% (inactive). Besides, the Her2 level in test [2] is 106% (inactive). For the same compound, in test [6] (H69AR cells + 2 uM doxorubicin), the differential viability (reversal) was 17.8% (inactive). The inhibition in [7] was -1.92% (inactive); in test [8] it was -0.5% (inactive); in [14], 2.62% (inactive). Further, the growth inhibition in [9] is 3.5% (inactive); in test [10], 11.5% (inactive). Moreover, the viability increase in [11] is -2.03% (inactive). The RAM network inhibition in test [15] is 0.27% (inactive).
`COc1ccc(C2c3c(oc4ccccc4c3=O)C(=O)N2c2ccc(C)cn2)cc1OC` (stereo not given): the viability was 83% in test [1]; 83% (inactive) in test [3]; 98.6% (inactive) in test [4]; 94.3% (inactive) in test [5]; 71% in test [6] (setting [16]); 94.3% in test [6] (setting [17]). The figures for the viability in test [12] and in [13] were 89% (inactive) and 82.2% (inactive), respectively. The Her2 level in test [2] is 126% (inactive). In addition, the differential viability (reversal) in test [6] (H69AR cells + 2 uM doxorubicin) was 23.3% (inactive). The inhibition in [7] was -0.9% (inactive); in test [8], -7.5% (inactive). Besides, the growth inhibition in test [9] is -7.72% (inactive); in [10], -0.265% (inactive). Further, the viability increase in test [11] was -2.66% (inactive). In addition, the RAM network inhibition in test [15] is 11.6% (inactive).
On to `COc1ccc(C(=O)Nc2nncs2)c(OC)c1`, for which the viability is 95.5% in test [1]; 95.5% (inactive) in test [3]; 93.1% (inactive) in test [4]; 96.9% (inactive) in test [5]; 90.5% in test [6] (setting [16]); 96.9% in test [6] (setting [17]). Further, the viability in test [12] is 102% (inactive); in test [13] it was 93.9% (inactive). Further, the Her2 level in [2] is 112% (inactive). For the same compound, in test [6] (H69AR cells + 2 uM doxorubicin), the differential viability (reversal) was 6.36% (inactive). For the same compound, the figures for the inhibition in test [7] and in [8] were -3.46% (inactive) and 3.33% (inactive), respectively. Besides, the growth inhibition was -4.15% (inactive) in test [9] and -11.7% (inactive) in [10]. Moreover, the viability increase in test [11] was -0.64% (inactive). In addition, in [15], the RAM network inhibition is 5.61% (inactive).
On to `COc1ccc(N2Cc3ccccc3C2)cc1Cl`, for which the viability is 118% in test [1]; 118% (inactive) in [3]; 81.9% (inactive) in test [4]; 89.9% (inactive) in test [5]; 94% in test [6] (setting [16]); 89.9% in [6] (setting [17]). Also, the viability in test [12] was 94% (inactive); in test [13] it was 87.7% (inactive). Besides, in test [2], the Her2 level is 114% (inactive). In test [6] (H69AR cells + 2 uM doxorubicin), the differential viability (reversal) was -4.19% (inactive). Moreover, the inhibition in test [7] was -4.27% (inactive); in test [8] it was -9.17% (inactive). Further, the growth inhibition in [9] was -2.97% (inactive); in test [10], -10.6% (inactive). Further, the viability increase in test [11] is 0.04% (inactive). Besides, the RAM network inhibition in test [15] was 7.11% (inactive).
Consider `COc1ccc(N2CCN(c3oc(COc4ccccc4Cl)nc3C#N)CC2)cc1`, for which the viability in test [1] was 109%; in test [3] it was 109% (inactive); in test [4] it was 104% (inactive); in test [5] it was 92.3% (inactive); in test [6] (setting [16]), 83.6%; in [6] (setting [17]) it was 92.3%. Further, the viability is 65.7% (inactive) in test [12] and 64.9% (inactive) in test [13]. Moreover, the Her2 level in test [2] is 105% (inactive). The differential viability (reversal) in test [6] (H69AR cells + 2 uM doxorubicin) was 8.78% (inactive). Besides, the inhibition in test [7] is -6.23% (inactive); in test [8], -4.75% (inactive). The growth inhibition in test [9] was -2.64% (inactive); in test [10] it was -5.2% (inactive). Also, in [11], the viability increase is 2.27% (inactive). Besides, the RAM network inhibition in [15] is 4.12% (inactive).

(Values after PubChem BioAssay.)
